This note sets out measurements from PubChem BioAssay (NCATS).

Structures are written as SMILES. Inconclusive results are not listed. Values without a mark were called inactive. Active and inactive are the calls of the source. Calls follow the shape of the dose curve; as a rule, active = well fitted curve in the direction sought with a large enough effect; inconclusive = small, poorly fitted or top-dose-only effect, or another doubt; inactive = no such curve, though single readings can be large; an effect the other way counts as inactive or inconclusive.

A short description of assay [1]: P-glycoprotein substrates identified in KB-3-1 adenocarcinoma cell line, qHTS therapeutic library screen (AID 1346986). Also: nearly all actives have a fitted effect of over 60% in size. The gist of the method: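 Counter-screen: cherry-picked hits retested in the KB pair and in HEK-293 pcDNA/MDR-19 cells ± tariquidar. Primary screen used 72 h CellTiter-Glo viability in KB-3-1 and KB-8-5-11.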
For orientation: Quantitative high-throughput screening tests each substance at several concentrations.

Assay [2] can be described thus: P-glycoprotein substrates identified in KB-8-5-11 adenocarcinoma cell line, qHTS therapeutic library screen (AID 1346987). Also: nearly all actives have a fitted effect of over 65% in size. As to activity change, negative = cytotoxicity: series mostly up to about 44 µM; % is scaled to controls: 0 for no effect and ±100 for the full control effect. In a few lines: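 P-gp-mediated resistance screen: KB-8-5-11 cells treated 72 h with compounds in dose-response. CellTiter-Glo viability.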
Assay [3] is described as follows: Confirmatory screen GU Rhodamine qHTS for Zika virus inhibitors qHTS (AID 1347157). Also: potency is read from the fitted curve at half-maximal effect; nearly all actives have a fitted effect of over 70% in size. The gist of the method: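 A qHTS format was used, with compound concentrations ranging up to 114 microM. Each compound was preincubated with 25 nM NS2B-NS3 protease, and the substrate was then added at 1.5 microM. Curves were fitted with a 4-parameter Hill model.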
Assay [4] deals with Zika virus NS2B-NS3 protease (unlinked complex). The experiment in a line: Primary screen GU Rhodamine qHTS for Zika virus inhibitors: Unlinked NS2B-NS3 protease assay (AID 1347159). Also: nearly all actives have a fitted effect of over 60% in size. Also: potency is read from the fitted curve at half-maximal effect. As to activity change, negative = inhibition: % is scaled to controls: 0 for no effect and ±100 for the full control effect. In a few lines: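 Percent inhibition derives from the 15-min fluorescence change (ex 480, em 540 nm), normalized to no-enzyme and no-inhibitor wells. Reactions contained 25 nM NS2B-NS3 complex and 1.5 microM substrate in 10 mM Tris-HCl pH 8.0.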

Assay [5] is described as follows: Confirmatory screen NINDS Rhodamine qHTS for Zika virus inhibitors (AID 1347161). Also: potency is read from the fitted curve at half-maximal effect; nearly all actives have a fitted effect of over 60% in size. In a few lines:
(§1)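 In 10 mM Tris-HCl pH 8.0 containing 0.01% Tween 20, linked NS2B-NS3 protease (25 nM final) is exposed to test compounds for 15 min. Cleavage of 1.5 microM Rhodamine110 substrate is tracked by fluorescence over 15 min.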

Assay [6] has as its system Zika virus NS2B-NS3 protease (linked construct). Briefly: Primary screen NINDS Rhodamine qHTS for Zika virus inhibitors (AID 1347160). Also: nearly all actives have a fitted effect of over 55% in size. Also: potency is read from the fitted curve at half-maximal effect. As to activity change, negative = inhibition: % is scaled to controls: 0 for no effect and ±100 for the full control effect. In a few lines:
as §1

Regarding `CC(C)=CCC[C@@](C)(O)[C@H]1CC[C@]2(C)[C@@H]1[C@H](O)CC1[C@@]3(C)CC[C@H](O[C@@H]4O[C@H](CO)[C@@H](O)[C@H](O)[C@H]4O[C@@H]4O[C@H](CO)[C@@H](O)[C@H](O)[C@H]4O)C(C)(C)[C@@H]3CC[C@]12C` (stereo not given in full), the Potency entry in assay [1], in assay [2] and in assay [4] was “inactive” in each case. Also, the values for the Potency in assay [3] and in assay [5] were 14.7 µM (active) and 16.5 µM (active), respectively.
Consider `C=C1CCC2C(C)(C(=O)O)CCCC2(C)C1CC/C(C)=C\CO` (stereo not given), for which the Potency entry in assay [1], in assay [2], in assay [4] and in assay [6] was “inactive” throughout.
In the case of `COc1c(-c2ccc(O)cc2)cc(OC)c2c1oc1cc(O)c(OC3OC(CO)C(O)C3O)cc12` (stereo not given), the Potency entry in assay [1] and in assay [2] was “inactive” throughout. Also, the Potency in assay [4] is 15.8 µM (active).
For `CC(=O)OC1CC2(C)C(CCC(C)C23Cc2c(O)cc4c(c2O3)CNC4=O)C(C)(C)C1O` (stereo not given), the Potency entry in assay [1], in assay [2], in assay [4] and in assay [6] was “inactive” each time.
Turning to `C[C@]1(OC(=O)/C=C\c2ccc(O)cc2)C[C@@H](O)[C@]2(O)C=CO[C@@H](O[C@@H]3O[C@H](CO)[C@@H](O)[C@H](O)[C@H]3O)C12` (stereo not given in full), the Potency entry in assay [1], in assay [2], in assay [4] and in assay [6] was “inactive” each time.
Turning to `CC(C)=C1CC2C(CCC2(C)O)C(C)(O)CC1=O` (stereo not given), the Potency entry in assay [1], in assay [2] and in assay [4] was “inactive” in each case.
With `COc1cccc(OC)c1-c1ccc(C[C@H](NC(=O)c2c(Cl)cccc2Cl)C(=O)O)cc1`, the Potency result in assay [1], in assay [2], in assay [4] and in assay [6] was “inactive” in each case.
Take `CC(C)=CCC/C(C)=C/CO[C@@H]1O[C@H](CO[C@@H]2OC[C@](O)(CO)[C@H]2O)[C@@H](O)[C@H](O)[C@H]1O`: the Potency result in assay [1], in assay [2], in assay [4] and in assay [6] was “inactive” throughout.
For the compound `C=CC(C)(O)C1CC2C3(C)CCCC(C)(C)C3C(O)C(O)C2(C)O1` (stereo not given), the Potency entry in assay [1], in assay [2], in assay [4] and in assay [6] was “inactive” each time.
Turning to `COC(=O)[C@H](Cc1cccc(C(=N)N)c1)[C@@H](C)NC(=O)c1ccc(-c2cc[n+]([O-])cc2)cc1`, the Potency result in assay [1], in assay [2], in assay [4] and in assay [6] was “inactive” each time.
On to `C[C@@H](c1ccccc1)N(C(N)=NC#N)c1cccc2ncccc12`, for which the Potency result in assay [1], in assay [2], in assay [4] and in assay [6] was “inactive” in each case.
With `C/C(=C\CO)CC/C=C(\C)C(=O)O[C@@H]1O[C@H](CO)[C@@H](O)[C@H](O)[C@H]1O`, the Potency entry in assay [1], in assay [2], in assay [4] and in assay [6] was “inactive” in each case.
In the case of `COC(=O)C(CC1(O)c2ccccc2N2C(=O)C(CC(C)C)NC21)n1cnc2ccccc2c1=O` (stereo not given), the Potency result in assay [1], in assay [2], in assay [4] and in assay [6] was “inactive” each time.
Regarding `CC(C)C1NC(=O)C(CC2(O)c3ccccc3N3C(=O)C(Cc4ccccc4)NC32)NC1=O` (stereo not given), the Potency entry in assay [1], in assay [2], in assay [4] and in assay [6] was “inactive” each time.
Turning to `CC(=O)c1[nH]cc(CCC(=O)O)c1CC(=O)O`, the Potency result in assay [1], in assay [2], in assay [4] and in assay [6] was “inactive” throughout.
For `C=CC(C)(O)CC/C=C(\C)C(=O)O[C@@H]1[C@@H](O)[C@H](OC(C)(C=C)CC/C=C(\C)C(=O)O)O[C@H](CO)[C@H]1OC(=O)/C(C)=C/CCC(C)(O)C=C` (stereo not given in full), the Potency result in assay [1], in assay [2], in assay [4] and in assay [6] was “inactive” in each case.
As for `COc1cc(/C=C/CO[C@@H]2O[C@H](CO)[C@@H](O)[C@H](O)[C@H]2O)cc(OC)c1O[C@@H]1O[C@H](CO)[C@@H](O)[C@H](O)[C@H]1O`, the Potency entry in assay [1], in assay [2], in assay [4] and in assay [6] was “inactive” throughout.
In the case of `COC(=O)C1=CO[C@@H](O[C@@H]2O[C@H](CO)[C@@H](O)[C@H](O)[C@H]2O)/C(=C\CO)[C@@H]1CC(=O)OCCc1ccc(O)cc1`, the Potency result in assay [1], in assay [2], in assay [4] and in assay [6] was “inactive” throughout.
With `COC(=O)C1=CO[C@@H](O[C@@H]2O[C@H](CO)[C@@H](O)[C@H](O)[C@H]2O)C2C1CC(O)C2C` (stereo not given in full), the Potency entry in assay [1], in assay [2], in assay [4] and in assay [6] was “inactive” each time.
In the case of `COC(=O)c1c(CC=C(C)C)c(OC2OC(CO)C(O)C(O)C2O)c2ccccc2c1OC1OC(CO)C(O)C(O)C1O` (stereo not given), the Potency result in assay [1], in assay [2], in assay [4] and in assay [6] was “inactive” each time.
`C[C@@H]1O[C@@H](O[C@H]2[C@H](OC(=O)[C@]34CCC(C)(C)C[C@H]3C3=CCC5[C@@]6(C)C[C@@H](O)[C@@H](O[C@@H]7O[C@H](CO)[C@@H](O)[C@H](O)[C@H]7O)[C@@](C)(CO)C6[C@H](O)C[C@@]5(C)[C@]3(C)CC4)OC[C@H](O)[C@@H]2O)[C@H](O)[C@H](O[C@@H]2OC[C@](O)(CO)[C@H]2O)[C@H]1O[C@@H]1OC[C@@H](O)[C@H](O[C@H]2O[C@H](C)[C@@H](O)[C@H](O)[C@@H]2O)[C@H]1O` (stereo not given in full): in assay [1], the outcome was “inactive [at 9.29 µM]”. Further, in assay [2], the activity change, negative = cytotoxicity was 2.77% [at 9.29 µM]. For the same compound, in assay [4], the activity change, negative = inhibition is 9.3% [at 19.1 µM]. The Potency result in assay [6] is “inactive”.
With `O=C(O)CC1CCC(c2ccc(NC(=O)c3nnc(Nc4ccc(F)c(F)c4)o3)cc2)CC1` (stereo not given), the Potency result in assay [1] and in assay [2] was “inactive” each time. In addition, the Potency in assay [4] and in assay [6] was 14.1 µM (active) each time.
Turning to `CC1(C)C2CCC1(C)C(OC(=O)C(O)(CC(=O)O)CC(=O)O)C2` (stereo not given), the Potency result in assay [1], in assay [2], in assay [4] and in assay [6] was “inactive” in each case.
`CC(=O)NC(Cc1c[nH]c2ccccc(=O)c12)C(=O)O` (stereo not given): the Potency result in assay [1] and in assay [2] was “inactive” throughout. Further, the Potency in assay [4] was 22.4 µM (active); in assay [6] it was 15.8 µM (active).
